# The list is not random: actives were taken first. Their share in the collection is about 3.4%.
# HSF1 inh – HSF1 inhibition; NIH3T3-HGL HSE-luciferase, MG132-induced, luminescence 8 h; stronger effect = lower value; activity change, negative = inhibition, % at 7.5 µM (by protocol); actives 0.77% (n = 300,000); AID 2098;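 active means more than half of replicate wells show activity change below -50%, luminescence cut by over half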;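 further: luciferase reports HSF-1 transcriptional activity via heat shock element; 0% = median of DMSO wells and -100% = zero luminescence signal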
# HSF-1 act – increases HSF-1 driven luciferase reporter signal. NIH3T3-HGL HSF-1 luciferase reporter, MG132, 8 h; 100% = twice DMSO control signal. activation, % at 9 µM. actives 1.7% (n = 300,000). AID 504408;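 active means mean replicate activation of at least 50% with a set share of replicates each reaching 50%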;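 further: 0% = median of the neutral control wells and 100% = twice that signal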
# esBAF inh – inhibitors of esBAF chromatin remodeling in mouse ES cells. Bmi1-luciferase knock-in reporter, 24 h; 100% = twice the neutral-well signal. reporter increase, % at 12.5 µM. actives 2% (n = 350,000); in the data active means activation above about 40%;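 further: 0% = median of the plate's neutral control wells and 100% = double that signal; a rise in the Bmi1 reporter signal indicates esBAF inhibition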
# Vif inh – blocks HIV Vif function | AID 602346 | HEK293T cells, Vif self-association by quenched fluorescence, imaging, 24 h | inhibition, % at 7.49 µM | actives 0.35% (n = 340,000); in the data active means inhibition above about 50%, passing the limit was not always enough
# Active calls of the source: *; ? = inconclusive; . = no result given.
SMILES,HSF1 inh,HSF-1 act,esBAF inh,Vif inh
O=C(O)c1cnn(-c2nc(-c3cccc(F)c3)cs2)c1C(F)(F)F,-1,-12,.,2
Fc1cccc(F)c1CSc1nc2ccccc2[nH]1,30,35,42*,-16
O=c1[nH]c2ccccc2cc1CN(Cc1cccnc1)S(=O)(=O)c1ccc([N+](=O)[O-])cc1,28,63*,-11,8
O=C(Cc1ccncc1)NCC[C@@H]1CC[C@@H](NC(=O)C2CC2)[C@@H](CO)O1,.,.,-3,.
CC1=CN2C(=N)/C(=C/c3ccco3)C(=O)N=C2S1,16,47,.,7
O=C(NCCc1ccccc1)c1ccc(Cl)c(S(=O)(=O)N2CCCC2)c1,16,37,59*,-21
COc1ccc(Cc2nc(-c3ccncc3)no2)cc1,4,36,.,11
O=C(c1cccs1)N1CCN(c2nc3c(F)cc(F)cc3s2)CC1,15,6,43*,-1
COc1cc(OC)cc(C(=O)Nc2ccc3nc4n(c(=O)c3c2)CCCCC4)c1,12,24,53*,6
CCNC(=O)C[C@@H]1C=C[C@@H](NC(=O)C2CCC2)[C@@H](CO)O1,.,.,-3,.
Cc1ccc(-c2ccc(SCC(=O)NC3CCCCC3)nn2)cc1,5,23,52*,-14
C[C@H]1CCCCO[C@H](CN(C)C(=O)Nc2ccc(F)cc2)[C@@H](C)CN([C@@H](C)CO)C(=O)c2cc(NS(=O)(=O)c3ccc(F)cc3)ccc2O1,.,.,0,.
Cc1cc(N2CCOCC2)n2ncc(-c3ccc(Cl)cc3)c2n1,.,.,.,-6
O=C(N=C1SCC(=O)N1c1ccccc1)c1ccco1,.,.,46*,-3
O=C(c1ccc2c(=O)n(Cc3ccccc3)c(=S)[nH]c2c1)N1CCOCC1,-87*,-90,-4,-2
CC1(C)CC(=O)C(/C=N/n2c(C(F)(F)F)nc3ccccc3c2=O)=C(O)C1,18,41,4,85*
CN1C(=O)C(C)(C)c2cc(S(=O)(=O)N3CCCCCC3)ccc21,-3,-5,6,88*
Cc1cc(NC(C)c2ccccc2)n2ncc(-c3ccccc3)c2n1 (configuration not stated),16,11,59*,2
CCOC(=O)N1CCC(NC(=O)CN2C(=O)CSc3nc(C)cc(C)c32)CC1,-71*,-78,7,11
CCOC(=O)C1=NN(C(=O)c2ccc(C)cc2)C(O)(c2ccc(Cl)cc2)C1 (configuration not stated),159,166*,1,-3
c1coc(CNc2nc(-c3cccs3)cs2)c1,6,12,.,9
O=C(Nc1ccc(S(=O)(=O)N2CCOCC2)cc1)c1cc([N+](=O)[O-])ccc1Cl,43,?,1,0
CCCCNC(=O)Nc1ccc(C2SCCS2)cc1,47,69*,28,.
O=C(Nc1ccc(F)cc1F)c1cc2nc3c(c(C(F)(F)F)n2n1)CCCC3,-55*,-62,.,4
Cc1ccc2nc(-c3cccc(S(=O)(=O)N4CCCC4)c3)cn2c1,21,41,64*,-3
SMILES,HSF1 inh,HSF-1 act,esBAF inh,Vif inh
CC(C)CNS(=O)(=O)c1ccc(CCC(=O)N2CCOCC2)cc1,-73*,-80,9,5
O=C(Nc1ccc2c(c1)CCC2)Nc1ccccc1F,-1,27,5,1
C[C@@H]1CN([C@H](C)CO)C(=O)c2cccc(NS(C)(=O)=O)c2O[C@H]1CN(C)C(=O)Nc1ccc(C(F)(F)F)cc1,.,.,-3,.
COc1cc(/C=C/C(=O)NC2CCCCC2)cc(OC)c1OC,-4,-2,-6,-1
CC(=O)Nc1c(O)nc(SCC(=O)Nc2ccc(C(C)=O)cc2)[nH]c1=O,1,15,76*,-4
CCOC(=O)C1(Cc2cccc(OC)c2)CCCN(C(=O)CCN2CCCO2)C1 (configuration not stated),22,42,68*,18
COc1ccc(S(=O)(=O)Nc2ccc3c(c2)CC(=O)N([C@H](C)CO)C[C@H](C)[C@@H](CN(C)C(=O)NC2CCCCC2)O3)cc1,.,.,-6,.
COc1cc(C#Cc2c(-c3ccccc3)n(C)c3ccccc23)cc(OC)c1,11,4,-13,0
CC(=O)Nc1ccc(N=NC2C(=O)N(C(N)=S)N=C2C)cc1 (configuration not stated),6,10,2,1
Cc1ccccc1OCc1nc(-c2ccc(NC(=O)c3cccs3)cc2)no1,10,27,.,-8
C[C@H]1CN([C@@H](C)CO)C(=O)c2cc(-c3ccccc3)cnc2O[C@H]1CN(C)C,.,.,-7,.
C[C@H]1CN([C@@H](C)CO)C(=O)c2cc(C#CC3CCCCC3)cnc2O[C@H]1CN(C)CC1CC1,.,.,0,.

# From PubChem BioAssay
